Experimental data from PubChem BioAssay.
Activity calls are given as the source filed them.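 How the source made its calls: active means inhibition at or above 50% relative to wild type and mutant plate controls; inactive means inhibition below 50%.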

assay: inhibitors of Chlamydomonas gravitaxis, primary screen, whole organism, Chlamydomonas reinhardtii, WT vs cilia-less mutant, absorbance, 96-well (AID 463189); details: OD600 absorbance, 2 days, at 10 µM, hits give high values;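 further: 0% = wild type cc124 cells in DMSO and 100% = ciliumless bld1 mutant cells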

inhibition, inactive:
NCCS(=O)O 4.12%
NC(N)=NCCSSCCN=C(N)N -8.7%
O=c1cc(O)cc(/C=C/c2ccc(O)c(O)c2)o1 -6.22%
N#C/C(=C\c1ccc(O)c(O)c1)C(=O)Nc1ccccc1 5.13%
COC(=O)[C@@H]1[C@H]2C[C@H]3c4[nH]c5ccccc5c4CCN3C[C@@H]2CC[C@@H]1O 8.68%
N[C@@H](COP(=O)(O)O)C(=O)O 2.62%
CSc1ccc2c(c1)C(N1CCN(C)CC1)Cc1ccccc1S2 (centres undefined) 0.427%
Nc1nc2[nH]c(=O)cnc2c(=O)[nH]1 5.48%
COc1c2c(nc3ccccc13)OC(C(C)(O)CO)C2 (centres undefined) 6.88%
CN=C(NC#N)NCCSCc1nc[nH]c1C 8.94%
O=C1c2c(O)ccc(O)c2C(=O)c2c(NCCNCCO)ccc(NCCNCCO)c21 28.8%
CN(C)C(=O)/N=N/C(=O)N(C)C -5.45%
NCCC1CCCC(CCN)N1 (centres undefined) 5.08%
CCC1(O)CC2CN(CCc3c([nH]c4ccccc34)[C@@](C(=O)OC)(c3cc4c(cc3OC)N(C=O)C3[C@]45CCN4CC=C[C@@](CC)([C@@H](OC(C)=O)[C@]3(O)C(=O)OC)[C@H]45)C2)C1 (some centres undefined) 1.07%
CN(C)c1cc2c(Nc3ccc4c(cnn4Cc4ccccc4)c3)ncnc2cn1 2.93%
O=C(O)CCc1nc(-c2ccccc2)c(-c2ccccc2)o1 7.1%
CCCCCCCCCC(=O)NC(CN1CCOCC1)[C@H](O)c1ccccc1 (some centres undefined) -8.57%
N.N.O=C(O)C1(C(=O)O)CCC1.[Pt+2] 3.35%
CNC(=O)c1cc2c(cn1)[nH]c1ccccc12 4.1%
NC(=S)NCCCC(N)C(=O)O (centres undefined) 0.102%
S=C(Nc1ccccc1)Nc1nccs1 7.29%
O=C(O)CCC(=O)N1CCCC1C(=O)O (centres undefined) 0.347%
NC(=O)c1cnccn1 1.54%
CC(CN(C)C)CN1c2ccccc2CCc2ccccc21 (centres undefined) 1.33%
CCn1cc(C(=O)O)c(=O)c2ccc(Cc3ccccc3)nc21 6.19%
CCN(CC)C(C)C(=O)N1c2ccccc2Sc2ccccc21 (centres undefined) 40.1%
O=c1[nH]ccc2c(O)cccc12 3.93%
COc1ccccc1N1CCN(CCCNc2cc(=O)n(C)c(=O)n2C)CC1 9.94%
O=C(NCCNCC(O)COc1ccc(O)cc1)N1CCOCC1 (centres undefined) 10.1%
Cn1cc(C(F)(F)F)nc1-c1ccc(OCC(O)CNCCOc2ccc(O)c(C(N)=O)c2)cc1 (centres undefined) -6.96%
N[C@@H](CCCC(=O)O)C(=O)O 6.53%
CC(=O)O[C@H]1C(=O)[C@@]2(C)C([C@H](OC(=O)c3ccccc3)[C@]3(O)C[C@H](OC(=O)[C@H](O)[C@@H](NC(=O)c4ccccc4)c4ccccc4)C(C)=C1C3(C)C)[C@]1(OC(C)=O)CO[C@@H]1C[C@@H]2O (some centres undefined) 8.47%
CC(C)(Oc1ccc(C2CC2(Cl)Cl)cc1)C(=O)O (centres undefined) 1.41%
CC(N=C(NC#N)Nc1ccncc1)C(C)(C)C (centres undefined) -9.18%
COc1ccc(CCCOc2cc(CCn3ccnc3)ccc2OC)cc1 1.24%
Nc1ccc(CCNc2ncnc3c2ncn3C2OC(CO)C(O)C2O)cc1 (centres undefined) 3.12%
CC(CCc1ccc(O)cc1)NCCc1ccc(O)c(O)c1 (centres undefined) -1.59%
NC1(C(=O)O)CC1 5.31%
O=C(O)c1cc2cc(Cc3cccnc3)ccc2o1 -4.17%
